Assay [1] concerns the target Cytochrome P450 1A2 (Homo sapiens) (UniProt P05177). The assay is described as follows: p450-cyp1a2 (AID 410; calls by dose curve; further: potency means the concentration at half of the fitted maximal effect). As to conditions: recombinant CYP1A2, luciferin-ME demethylation, luminescence; series mostly up to 57 µM. In short, it runs like this:
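Luminescent readout of luciferin formed from Luciferin-ME by human CYP1A2; data normalized against complete inhibition by 57 uM furafylline. Enzyme 20nM, substrate 100uM at Km, 100mM KPO4 buffer, 60 min reaction at room temperature.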

A short description of assay [2]: NFAT Signaling Pathway (AID 444; active means well fitted curve in either direction with a large enough effect, not every such curve was filed as active;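 further: carbachol stimulus at about its EC50 of 1 µM final; on the % scale 0 is the no-effect control and ±100 the full control effect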). As to conditions: Jurkat NFAT-bla M1, carbachol, beta-lactamase ratio, 5 h; at 7.69 µM (top of the series) unless noted. In a few lines:
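Jurkat cells with NFAT-driven β-lactamase reporter and co-expressed M1 receptor, stimulated with carbachol (final 1 uM, ~EC50), compound titration, 5 h at 37 °C. CCF4 loaded 1 h at RT; 460/530 nm ratio gave %activity and AC50.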

The nature of assay [3]: Stat Signaling Pathway (AID 446; active means well fitted curve in either direction with a large enough effect, not every such curve was filed as active;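 further: ME-180 cervical cancer cells given 40 pM IL-6 alongside compound; SIE-controlled beta-lactamase reporter measured as 460/530 nm FRET emission ratio; on the % scale 0 is the no-effect control and ±100 the full control effect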). As to conditions: ME-180 SIE beta-lactamase reporter, IL-6 stimulated, 5 h; at 7.69 µM (top of the series) unless noted. In a few lines: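 ME-180 cells carrying a SIE-driven beta-lactamase reporter are stimulated with 40 pM IL-6 for 5 h at 37C in the presence of compound. The 460/530 nm FRET substrate ratio is read after 2.5 h at RT. Data are normalised to 300 pM IL-6 and to 125 nM JAK inhibitor controls.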

In assay [4] the target is Glucocorticoid receptor (Homo sapiens) (UniProt P04150). The assay is described as follows: GR-GFP Redistribution (AID 450;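 active means compounds whose dose series gives a full or clear partial fitted curve of increased nuclear translocation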; further: potency means the concentration at half of the fitted maximal effect). Particulars: U2OS GR-GFP nuclear translocation, laser cytometry, 2 h.
Glucocorticoid receptor (Homo sapiens), sequence (P04150 whole entry, looked up): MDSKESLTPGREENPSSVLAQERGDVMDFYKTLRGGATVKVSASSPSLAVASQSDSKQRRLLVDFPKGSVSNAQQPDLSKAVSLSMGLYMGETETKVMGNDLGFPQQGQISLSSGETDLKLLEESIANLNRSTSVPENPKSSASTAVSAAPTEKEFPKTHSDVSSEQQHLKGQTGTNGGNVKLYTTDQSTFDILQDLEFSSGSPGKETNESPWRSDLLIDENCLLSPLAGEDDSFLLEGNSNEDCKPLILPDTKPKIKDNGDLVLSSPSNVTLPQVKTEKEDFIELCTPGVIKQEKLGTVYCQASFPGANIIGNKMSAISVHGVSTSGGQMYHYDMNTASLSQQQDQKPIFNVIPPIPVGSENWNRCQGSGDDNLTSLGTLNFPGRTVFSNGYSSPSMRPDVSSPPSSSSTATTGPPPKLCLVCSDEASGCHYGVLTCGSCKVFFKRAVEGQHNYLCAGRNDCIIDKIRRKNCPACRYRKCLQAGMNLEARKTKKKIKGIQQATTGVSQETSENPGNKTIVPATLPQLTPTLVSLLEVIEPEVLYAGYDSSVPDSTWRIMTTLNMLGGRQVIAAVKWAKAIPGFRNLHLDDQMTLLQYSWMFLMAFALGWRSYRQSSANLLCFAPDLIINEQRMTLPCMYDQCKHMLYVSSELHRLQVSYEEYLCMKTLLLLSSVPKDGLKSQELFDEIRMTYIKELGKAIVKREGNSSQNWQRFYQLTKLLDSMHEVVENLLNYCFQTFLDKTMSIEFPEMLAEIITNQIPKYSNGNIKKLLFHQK
The target is the same in assay [5]. Briefly: GR-EFC Redistribution (AID 451; calls by dose curve; further: potency means the concentration at half of the fitted maximal effect). Particulars: CHO-K1 GR-EFC translocation, beta-gal luminescence, 2 h. In short, it runs like this:
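CHO-K1 cells expressing nuclear EA and GR-ED fragments of b-gal; compounds titrated up to 46 uM final, 2 h at 37 C. GR nuclear translocation read as complemented b-gal luminescence after 1 h RT detection.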

For assay [6], the target named is Mitogen-activated protein kinase 10 (Mus musculus) (UniProt Q61831). The assay is described as follows: JNK3 AlphaScreen Assay (AID 530; active means well fitted curve in either direction with a large enough effect, not every such curve was filed as active;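 further: kinase came from lysate of stimulated human HepG2 cells; signal reports phosphorylation of biotinylated GST-cJun 1-79 at Ser73 with 10 µM ATP; on the % scale 0 is the no-effect control and ±100 the full control effect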). As to conditions: JNK3 lysate, c-Jun phosphorylation; series mostly up to 57.1 µM. In a few lines: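 Pre-activated (IL-1β/TNFα) JNK3 in HepG2 lysates phosphorylates biotin-GST-cJun(1-79), 10 uM ATP; anti-phospho-cJun(Ser73) AlphaScreen read at room temperature, pH 7.6 Tris buffer. Compounds pre-incubated 15 min as titrations.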

The target of assay [7] is 3',5'-cyclic-AMP phosphodiesterase 4B (Homo sapiens) (UniProt Q07343). Briefly: qHTS Assay for Inhibitors of PDE-IV (AID 607; active means well fitted activation curve with a large enough effect in the main read-out, with a control signal flat, not every such curve was filed as active; further: % of control where 0% means no effect). Particulars: HEK293 ACTOne CNG channel cells, membrane potential fluorescence; series mostly up to 22.9 µM. In a few lines: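 HEK293 ACTOne cells with CNG channel (1000/well), endogenous PDE4; membrane potential dye, compounds up to 22.9 uM final. Fluorescence Ex 535/Em 590; RO 20-1724 (100 uM final) as reference.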
3',5'-cyclic-AMP phosphodiesterase 4B (Homo sapiens), sequence (Q07343 whole entry, looked up): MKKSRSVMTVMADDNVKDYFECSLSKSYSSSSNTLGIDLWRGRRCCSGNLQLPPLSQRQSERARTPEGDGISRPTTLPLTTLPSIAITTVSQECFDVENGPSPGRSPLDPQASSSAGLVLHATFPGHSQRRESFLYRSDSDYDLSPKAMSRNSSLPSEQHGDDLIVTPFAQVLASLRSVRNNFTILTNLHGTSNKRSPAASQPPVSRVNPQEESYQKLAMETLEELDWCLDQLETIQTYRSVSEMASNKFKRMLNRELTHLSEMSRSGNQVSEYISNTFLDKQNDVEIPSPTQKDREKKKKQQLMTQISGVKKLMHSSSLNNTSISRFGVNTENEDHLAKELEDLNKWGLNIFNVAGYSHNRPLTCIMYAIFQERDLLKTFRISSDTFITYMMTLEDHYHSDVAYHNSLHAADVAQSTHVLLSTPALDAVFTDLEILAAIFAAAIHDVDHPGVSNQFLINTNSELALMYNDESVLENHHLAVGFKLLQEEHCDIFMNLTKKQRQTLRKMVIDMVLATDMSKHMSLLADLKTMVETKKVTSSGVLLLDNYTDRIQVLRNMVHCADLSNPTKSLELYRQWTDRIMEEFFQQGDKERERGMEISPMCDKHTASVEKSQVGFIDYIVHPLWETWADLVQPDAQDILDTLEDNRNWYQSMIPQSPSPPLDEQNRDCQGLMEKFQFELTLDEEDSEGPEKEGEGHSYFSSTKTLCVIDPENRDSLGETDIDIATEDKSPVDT

Assay [8] addresses Cytochrome P450 3A4 (Homo sapiens) (UniProt P08684). The assay is described as follows: qHTS Assay for Inhibitors and Substrates of Cytochrome P450 3A4 (AID 884). Further: potency means the concentration at half of the fitted maximal effect; nearly all actives have a fitted effect of over 50% in size. As to conditions: recombinant CYP3A4, Luciferin-PPXE luminescence; series mostly up to 57.1 µM. In short, it runs like this:
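20 nM human CYP3A4 with 25 uM Luciferin-PPXE (at KM) in 200 mM KPO4, preincubated 10 min with compound; NADPH regeneration started a 60 min RT reaction. Luciferin detected by luminescence, normalized to 57 uM ketoconazole as full inhibition.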
(In general: In qHTS, concentration-response curves come from the screen itself.)

The target is the same in assay [9]. The assay is described as follows: qHTS Assay for Activators of Cytochrome P450 3A4 (AID 885). Further: nearly all actives have a fitted effect of over 65% in size. Particulars: recombinant CYP3A4, Luciferin-PPXE luminescence, 60 min; series mostly up to 57.1 µM. In short, it runs like this:
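Human CYP3A4 (20 nM) with Luciferin-PPXE at 25 uM (its KM) in 200 mM KPO4; 10 min compound preincubation, then NADPH regeneration and 60 min reaction at RT. Luciferin read by luminescence; normalized to 57 uM ketoconazole full inhibition.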

Assay [10] concerns the target Cytochrome P450 2C19 (Homo sapiens) (UniProt P33261). Briefly: qHTS Assay for Inhibitors and Substrates of Cytochrome P450 2C19 (AID 899). Further: potency means the concentration at half of the fitted maximal effect; nearly all actives have a fitted effect of over 60% in size. Particulars: recombinant CYP2C19, luciferin-H EGE luminescence; series mostly up to 57.1 µM. In a few lines:
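Signal comes from luciferase acting on luciferin released by CYP2C19-mediated hydroxylation of Luciferin-H EGE, 10uM (KM). Assay mix: 5nM enzyme, 50mM KPO4; 60 min at 37C with NADPH regeneration. Data normalized against 57uM ketoconazole.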

A short description of assay [11]: qHTS Assay for Lipid Storage Modulators (AID 1519; calls by dose curve). Particulars: Drosophila S3 cells, BODIPY lipid droplet/cell ratio, laser cytometry, cells loaded with oleic acid; for activity change, negative = inhibition: at 57.5 µM (top of the series). In a few lines:
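Cells seeded at 5,000 per well were treated with compounds over a concentration series and loaded with oleic acid (400 uM, as added). Lipid droplet fluorescence (488 nm excitation, 500-530 nm channel) was read by laser-scanning cytometry and normalized to 20 uM Triacsin C.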

The target of assay [12] is Dual specificity protein kinase CLK4 (Homo sapiens) (UniProt Q9HAZ1). Briefly: qHTS Assay for Inhibitors of CDC-like Kinase 4 (Kinase-Glo Assay) (AID 1770). Further: nearly all actives have a fitted effect of over 65% in size. Further: potency means the concentration at half of the fitted maximal effect. Particulars: recombinant Clk4, Kinase-Glo ATP depletion luminescence; series mostly up to 66.7 µM. In short, it runs like this:
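Substrate mix (RS peptide 100 uM, ATP 1 uM) dispensed, compound pinned in, then Clk4 added to 25 nM final. Incubated 4.5 h at RT; Kinase-Glo reagent added, luminescence read after 5 min.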

For assay [13] the target is unchanged. Briefly: qHTS Assay for Inhibitors of CDC-like Kinase 4 (ADP-Glo Assay) (AID 1771). Further: nearly all actives have a fitted effect of over 70% in size. Further: potency means the concentration at half of the fitted maximal effect. Particulars: recombinant CLK4, ADP-Glo luminescence; series mostly up to 80 µM. In short, it runs like this:
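Luminescence from ADP-Glo reports ADP produced by 25 nM Clk4 acting on 100 uM RS repeat peptide with 1 uM ATP over 1 hr at room temperature; residual ATP is depleted before ADP is converted to ATP for detection.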

For assay [14] the target is unchanged. Briefly: qHTS Assay for Inhibitors of CDC-like Kinase 4 (ADP-FP Assay) (AID 1795). Further: nearly all actives have a fitted effect of over 60% in size. Further: potency means the concentration at half of the fitted maximal effect. As to conditions: Transcreener ADP fluorescence polarization; series mostly up to 50 µM. In short, it runs like this: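 Clk4 6.25 nM; RS peptide 100 uM; ATP 1 uM; 25 mM Tris pH 7.5, 10 mM MgCl2; 1 h reaction. ADP detected via antibody/orange tracer FP displacement; TG003 positive control.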

The target of assay [15] is Ubiquitin carboxyl-terminal hydrolase 1 (Homo sapiens) (UniProt O94782). Briefly: Inhibitors of USP1/UAF1: Pilot qHTS (AID 504865).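 Further: rhodamine fluorescence freed from ubiquitin-rhodamine substrate followed over time; top concentration of the series differs between compounds; on the % scale 0 is the no-effect control and ±100 the full control effect; nearly all actives have a fitted effect of over 35% in size.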 As to conditions: purified USP1/UAF1, Ub-rhodamine cleavage fluorescence; series mostly up to 54.9 µM. In a few lines: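 In 50mM HEPES pH 7.8 containing 0.5mM EDTA, 1mM TCEP, 0.1 mg/ml BSA and 0.01% Tween-20, 1nM USP1/UAF1 is exposed to compound for 15 min, then Ub-Rho (150nM final) is added and fluorescence is read over time.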
Ubiquitin carboxyl-terminal hydrolase 1 (Homo sapiens), sequence (O94782 whole entry, looked up): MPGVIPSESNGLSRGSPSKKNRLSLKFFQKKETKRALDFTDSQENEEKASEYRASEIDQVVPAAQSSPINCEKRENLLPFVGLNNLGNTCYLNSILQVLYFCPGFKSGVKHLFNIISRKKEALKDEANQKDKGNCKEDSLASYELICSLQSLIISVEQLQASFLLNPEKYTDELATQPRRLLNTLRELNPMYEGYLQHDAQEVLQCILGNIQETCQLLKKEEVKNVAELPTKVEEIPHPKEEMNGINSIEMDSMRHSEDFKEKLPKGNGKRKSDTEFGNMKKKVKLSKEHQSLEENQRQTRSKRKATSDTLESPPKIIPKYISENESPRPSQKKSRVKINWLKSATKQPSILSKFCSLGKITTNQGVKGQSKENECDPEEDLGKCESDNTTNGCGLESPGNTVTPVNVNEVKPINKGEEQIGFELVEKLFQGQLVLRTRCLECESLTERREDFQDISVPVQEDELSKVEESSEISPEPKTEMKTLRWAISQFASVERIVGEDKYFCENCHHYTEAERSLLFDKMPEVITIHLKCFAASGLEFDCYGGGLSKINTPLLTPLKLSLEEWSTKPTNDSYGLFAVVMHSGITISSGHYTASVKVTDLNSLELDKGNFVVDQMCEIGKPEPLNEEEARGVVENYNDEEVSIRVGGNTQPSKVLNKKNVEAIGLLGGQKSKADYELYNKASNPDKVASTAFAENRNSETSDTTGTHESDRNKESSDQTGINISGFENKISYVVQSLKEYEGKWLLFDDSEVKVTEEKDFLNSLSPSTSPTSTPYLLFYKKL

The nature of assay [16]: Primary qHTS for small molecule stabilizers of the endoplasmic reticulum resident proteome: Secreted ER Calcium Modulated Protein (SERCaMP) assay (AID 1508630). Further: on the % scale 0 is the no-effect control and ±100 the full control effect. Particulars: SH-SY5Y GLuc-SERCaMP (Gaussia luciferase released on ER calcium loss) secretion, thapsigargin, luminescence; series mostly up to 38.4 µM. In a few lines: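 GLuc-SERCaMP-expressing SH-SY5Y cells, pretreated 16 h with compound, are challenged with thapsigargin to empty ER calcium stores; after 4 h, coelenterazine is added directly to the medium and luminescence is imaged.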

The nature of assay [17]: AP1 Signaling Pathway (AID 357; active means well fitted curve in either direction with a large enough effect, not every such curve was filed as active; further: on the % scale 0 is the no-effect control and ±100 the full control effect). Particulars: ME-180 (cervical carcinoma) AP-1-bla reporter, EGF-induced, beta-lactamase ratio, 5 h; at 7.69 µM (top of the series) unless noted. In a few lines: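 Read-out was the 460nm/530nm emission ratio (excitation 405nm) after CCF4 loading for 2.5 hours at room temperature. Cells carried an AP-1-driven beta-lactamase reporter, were stimulated with EC50 EGF plus compound for 5 hours, and AC50 values came from titrations.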

The target of assay [18] is Lysosomal acid glucosylceramidase (Homo sapiens) (UniProt P04062). The assay is described as follows: Glucocerebrosidase-p2 (AID 348; in the data active means potency below about 10 µM; further: potency means the concentration at half of the fitted maximal effect). Particulars: purified GBA, blue fluorogenic substrate, 40 min. In short, it runs like this: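 Compounds titrated from 0.6 nM upwards against 0.2 nM enzyme in pH 5.9 citric acid/KH2PO4, taurocholate, tween-20; blue fluorogenic substrate 80 uM, 40 min room temperature, stopped and read Ex 365/Em 440 for AC50.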
Lysosomal acid glucosylceramidase (Homo sapiens), sequence (P04062 whole entry, looked up): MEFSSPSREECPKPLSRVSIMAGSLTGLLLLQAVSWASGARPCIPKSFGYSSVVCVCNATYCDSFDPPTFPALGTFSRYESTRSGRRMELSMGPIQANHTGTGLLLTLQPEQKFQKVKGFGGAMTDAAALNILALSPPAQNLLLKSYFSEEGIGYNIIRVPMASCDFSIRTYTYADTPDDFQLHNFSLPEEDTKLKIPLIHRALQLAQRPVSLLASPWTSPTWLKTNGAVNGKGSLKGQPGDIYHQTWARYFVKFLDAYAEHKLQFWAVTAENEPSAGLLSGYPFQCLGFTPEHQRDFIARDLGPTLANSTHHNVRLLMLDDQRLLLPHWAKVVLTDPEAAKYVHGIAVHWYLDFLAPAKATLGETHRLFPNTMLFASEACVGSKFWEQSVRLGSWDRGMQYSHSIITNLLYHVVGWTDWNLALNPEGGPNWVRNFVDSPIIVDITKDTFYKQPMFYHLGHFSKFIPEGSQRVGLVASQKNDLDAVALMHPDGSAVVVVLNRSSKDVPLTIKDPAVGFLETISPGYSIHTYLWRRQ

Setting [19] is: measured here: cell count channel max response.
Where [20] appears, read: measured here: lipid channel max response.

Molecules are shown by their SMILES. Results filed as inconclusive are left out. Calls of active or inactive are those of the source. Unless noted, the call rests on the fitted dose curve; in most records, active means well fitted curve in the direction sought with a large enough effect; inconclusive means small, poorly fitted or top-dose-only effect, or another doubt; inactive means no such curve, though single readings can be large; an effect the other way counts as inactive or inconclusive.

Cytochrome P450 1A2 (Homo sapiens), sequence (P05177 whole entry, looked up): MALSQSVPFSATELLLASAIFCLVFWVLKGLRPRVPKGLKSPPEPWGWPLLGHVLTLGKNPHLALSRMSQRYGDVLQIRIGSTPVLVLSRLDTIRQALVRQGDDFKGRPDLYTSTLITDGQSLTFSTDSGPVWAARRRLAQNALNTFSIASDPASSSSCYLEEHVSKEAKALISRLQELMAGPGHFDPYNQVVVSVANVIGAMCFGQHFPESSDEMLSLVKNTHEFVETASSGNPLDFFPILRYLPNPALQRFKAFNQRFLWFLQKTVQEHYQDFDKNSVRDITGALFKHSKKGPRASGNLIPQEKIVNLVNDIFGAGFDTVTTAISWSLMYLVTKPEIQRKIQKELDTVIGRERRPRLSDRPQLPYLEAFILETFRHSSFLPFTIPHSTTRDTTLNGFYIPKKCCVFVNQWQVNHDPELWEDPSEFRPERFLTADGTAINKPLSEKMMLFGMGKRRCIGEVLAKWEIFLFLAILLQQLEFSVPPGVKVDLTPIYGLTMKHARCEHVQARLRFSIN
Dual specificity protein kinase CLK4 (Homo sapiens), sequence (Q9HAZ1 whole entry, looked up): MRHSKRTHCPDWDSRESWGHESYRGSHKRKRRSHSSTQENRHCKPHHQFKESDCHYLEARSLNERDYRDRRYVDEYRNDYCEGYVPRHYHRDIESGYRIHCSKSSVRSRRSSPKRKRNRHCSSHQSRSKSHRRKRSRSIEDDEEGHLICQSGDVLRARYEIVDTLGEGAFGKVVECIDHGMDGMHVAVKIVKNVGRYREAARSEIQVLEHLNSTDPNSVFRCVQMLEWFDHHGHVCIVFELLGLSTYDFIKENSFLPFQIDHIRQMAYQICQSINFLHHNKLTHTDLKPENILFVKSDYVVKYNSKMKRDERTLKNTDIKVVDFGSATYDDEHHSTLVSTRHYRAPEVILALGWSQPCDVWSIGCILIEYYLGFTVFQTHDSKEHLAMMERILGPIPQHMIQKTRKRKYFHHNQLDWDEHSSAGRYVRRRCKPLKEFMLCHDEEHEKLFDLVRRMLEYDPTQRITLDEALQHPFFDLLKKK
Cytochrome P450 3A4 (Homo sapiens), sequence (P08684 whole entry, looked up): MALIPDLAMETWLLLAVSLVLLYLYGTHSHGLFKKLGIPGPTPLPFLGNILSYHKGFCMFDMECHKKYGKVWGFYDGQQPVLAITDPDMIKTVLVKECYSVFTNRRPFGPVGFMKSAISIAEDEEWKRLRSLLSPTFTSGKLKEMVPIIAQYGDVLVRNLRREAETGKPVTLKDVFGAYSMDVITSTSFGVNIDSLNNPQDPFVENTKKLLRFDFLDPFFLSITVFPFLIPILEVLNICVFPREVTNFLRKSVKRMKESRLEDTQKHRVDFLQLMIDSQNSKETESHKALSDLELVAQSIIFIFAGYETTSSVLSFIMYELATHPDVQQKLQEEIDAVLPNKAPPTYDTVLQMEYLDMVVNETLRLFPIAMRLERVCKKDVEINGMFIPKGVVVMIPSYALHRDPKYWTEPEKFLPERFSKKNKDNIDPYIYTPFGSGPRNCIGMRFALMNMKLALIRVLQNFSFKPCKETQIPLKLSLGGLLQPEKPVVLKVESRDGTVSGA
Cytochrome P450 2C19 (Homo sapiens), sequence (P33261 whole entry, looked up): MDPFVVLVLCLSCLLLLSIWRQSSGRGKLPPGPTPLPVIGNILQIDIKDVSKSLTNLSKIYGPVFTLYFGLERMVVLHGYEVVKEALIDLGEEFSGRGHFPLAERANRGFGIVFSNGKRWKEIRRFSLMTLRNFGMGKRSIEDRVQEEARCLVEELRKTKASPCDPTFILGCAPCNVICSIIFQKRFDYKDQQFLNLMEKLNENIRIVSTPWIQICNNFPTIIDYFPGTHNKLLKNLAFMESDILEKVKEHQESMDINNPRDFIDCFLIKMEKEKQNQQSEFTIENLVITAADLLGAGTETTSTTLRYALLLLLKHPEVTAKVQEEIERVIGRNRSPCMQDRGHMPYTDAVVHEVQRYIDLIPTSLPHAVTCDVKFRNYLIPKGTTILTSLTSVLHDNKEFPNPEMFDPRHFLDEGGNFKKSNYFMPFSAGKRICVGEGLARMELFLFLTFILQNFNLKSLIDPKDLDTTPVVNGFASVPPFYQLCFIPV

On to `c1csc(CNc2ncnc3ccc(-c4ccoc4)cc23)c1`, for which the Potency in [1] is 3.16 µM (active); in assay [4], > 46 µM (inactive); in assay [5], > 46 µM (inactive); in [8], 7.94 µM (active); in assay [10], 6.31 µM (active); in assay [12] it was 0.251 µM (active). The values for the Potency in [13] and in [14] were 0.355 µM (active) and 0.0501 µM (active), respectively. Moreover, the activity change, negative = inhibition in assay [2] is 1.06% (inactive); in assay [11], -0.111% (inactive). Also, the activity, negative = inhibition in assay [3] is -21% (inactive). In addition, the molecule was classed as inactive in [6]. In addition, the Potency entry in [7], in [9], in [15] and in [16] was “inactive” throughout. The figures for the max response in [11] (setting [19]) and in assay [11] (setting [20]) were 15.9% and 14.7%, respectively.

For `CS(=O)(=O)Nc1cccc(-c2ccc3ncnc(Nc4ccccc4)c3c2)c1`, the Potency was 1 µM (active) in [1]; > 46 µM (inactive) in assay [4]; > 46 µM (inactive) in assay [5]; 15.8 µM (active) in assay [12]; 14.1 µM (active) in assay [13]; 14.1 µM (active) in assay [14]. Besides, the activity, negative = inhibition in [3] is -2.27% (inactive). In addition, the molecule was classed as inactive in [6]. In addition, the Potency result in assay [7], in assay [9], in assay [15] and in assay [16] was “inactive” in each case. Moreover, the activity change, negative = inhibition in [11] was 5.6% (inactive). The max response came out at 6.09% in assay [11] (setting [19]) and 11.8% in [11] (setting [20]).

Regarding `Cc1nc2cnc(N3CCOCC3)nc2n(C2CC2)c1=O`, the activity change, negative = inhibition in assay [17] was -11.6% (inactive); in assay [2], -11.7% (inactive); in assay [11], 7% (inactive). In addition, in [3], the activity, negative = inhibition was -3.09% (inactive). In addition, the Potency in assay [4] is > 9.22 µM (inactive); in [5], > 46 µM (inactive). In [6], the result was inactive. Further, the Potency result in [7], in [9], in assay [12], in [13], in assay [14] and in assay [15] was “inactive” throughout. Moreover, in [16], the Potency entry was “inactive”. For the same molecule, the max response in assay [11] (setting [19]) came to 18%; in assay [11] (setting [20]), 23.9%.

Take `CCNc1ncc2ncc(=O)n(CCOC)c2n1`: the Potency in assay [18] was > 11.4 µM (inactive); in assay [4] it was > 46 µM (inactive); in assay [5] it was > 46 µM (inactive); in [12], 15.8 µM (active); in assay [13], 11.2 µM (active). In addition, the activity change, negative = inhibition in assay [17] is -22.6% (inactive); in [2], 4.31% (inactive); in [11], 6.16% (inactive). For the same molecule, in assay [3], the activity, negative = inhibition was -26.5% (inactive). Further, the result in assay [6] was inactive. Further, the Potency result in [7], in assay [15] and in assay [16] was “inactive” each time. The max response in assay [11] (setting [19]) came out at 18.7%; in [11] (setting [20]), 22.5%.

For the molecule `CNc1nc(-c2ccc3c(c2)OCO3)nc2ccccc12`, the Potency in [18] is 11.4 µM (inactive); in [4], > 46 µM (inactive); in [5] it was > 46 µM (inactive); in assay [12], 14.1 µM (active); in assay [13], 28.2 µM (active). Besides, the activity change, negative = inhibition in assay [17] was 28.9% (inactive); in [2], 1.91% (inactive); in [11] it was -5.22% (inactive). In addition, the activity, negative = inhibition in assay [3] is -1.35% (inactive). Also, in [6], the result was inactive. In addition, the Potency entry in assay [7], in [15] and in [16] was “inactive” in each case. The max response in assay [11] (setting [19]) was 2.96%; in [11] (setting [20]), -1.26%.

`Cc1cnc(CNc2ccnc(-c3ccccc3C(F)(F)F)n2)cn1`: the Potency is > 11.4 µM (inactive) in [18], 15.8 µM (active) in assay [1], > 46 µM (inactive) in [4] and > 46 µM (inactive) in assay [5]. The activity change, negative = inhibition in assay [17] is 2.04% (inactive); in assay [2] it was 0.146% (inactive); in assay [11], 8.15% (inactive). The activity, negative = inhibition in assay [3] was 2.4% (inactive). In addition, in assay [6], the call was inactive. In addition, the Potency result in [7], in assay [12], in [13], in [15] and in [16] was “inactive” each time. In addition, the values for the max response in assay [11] (setting [19]) and in assay [11] (setting [20]) were 12.9% and 20.7%, respectively.

Source of the values: PubChem BioAssay (NCATS).
